Test results reported in PubChem BioAssay (NCATS).
“And” between values parts separate entries of the source, which are not always exact repeats. Equal entries are not always repeated. The source made the active and inactive calls. The call rests on the fitted dose curve; in most records, active means well fitted activation curve with a large enough effect; inconclusive means small, poorly fitted or top-dose-only effect; inactive means no such curve, though single readings can be large or run the other way.

molecular target: Cytochrome P450 3A4 (Homo sapiens) (UniProt P08684); assay: qHTS Assay for Activators of Cytochrome P450 3A4 (AID 885); conditions: recombinant CYP3A4, Luciferin-PPXE luminescence, 60 min; series mostly up to 57.1 µM; further: nearly all actives have a fitted effect of over 65% in size
Sequence (P08684 whole entry, looked up): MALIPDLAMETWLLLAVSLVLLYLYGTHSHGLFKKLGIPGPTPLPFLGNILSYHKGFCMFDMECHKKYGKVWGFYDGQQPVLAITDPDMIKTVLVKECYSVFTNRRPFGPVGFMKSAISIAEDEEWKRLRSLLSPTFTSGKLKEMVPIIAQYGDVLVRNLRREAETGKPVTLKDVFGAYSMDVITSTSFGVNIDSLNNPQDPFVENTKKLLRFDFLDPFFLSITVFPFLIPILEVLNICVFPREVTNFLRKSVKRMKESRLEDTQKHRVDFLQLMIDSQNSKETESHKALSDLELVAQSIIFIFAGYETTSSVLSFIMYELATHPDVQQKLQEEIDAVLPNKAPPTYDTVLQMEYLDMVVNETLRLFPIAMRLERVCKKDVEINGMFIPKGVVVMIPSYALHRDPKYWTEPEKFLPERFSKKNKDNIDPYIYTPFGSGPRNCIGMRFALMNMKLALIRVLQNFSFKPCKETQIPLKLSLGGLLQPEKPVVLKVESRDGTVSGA
Outline: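 Signal was normalized against complete inhibition by 57 uM ketoconazole. The reaction used 20nM CYP3A4 with 25uM Luciferin-PPXE, 10-min compound preincubation and a 60-min NADPH-supported step at RT.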

Potency, inactive:
CNC(=O)[C@@]1(C)C=C[C@@H](Cc2ccccc2)N1C(=O)OC
CCC1=C2CC[C@H]3C(=O)N(c4ccccc4)C(=O)[C@H]3[C@H]2[C@@]2(C)C(=O)N(CC(=O)OC)C(=O)N2C1=O
CCC1=C(OC(=O)N(CC)CC)N2C(=O)OC(=NCCOC)[C@]2(C)[C@H]2C1=CC[C@H]1C(=O)N(C)C(=O)[C@H]12
N#Cc1ccc(C23CC4(C2)[C@H](CN(CC2CCCCC2)[C@@H]4c2ccccc2)C3c2ccc(Cl)nc2)cc1 (some centres not stated)
CCC1=C2CC[C@H]3C(=O)N(CC(=O)OC)C(=O)[C@H]3[C@H]2[C@@]2(C)C(=NCC(=O)OC)OC(=O)N2C1=O
CNC(=O)[C@@H]1C[C@H]1[C@@H](NC(=O)CNC(=O)OCc1ccccc1)c1ccccc1
FC(F)(F)c1ccc(C2[C@H]3CN(Cc4ccc(-c5ccccc5)cc4)[C@H](c4ccccc4)C34CC2(c2ccccc2)C4)cc1 (some centres not stated)
COC(=O)[C@@H]1C[C@@]2(O)[C@H](O)[C@H](O)[C@H](O)C[C@H]2N1Cc1ccc(-c2ccccc2)cc1
FC(F)(F)c1ccc(CN2C[C@@H]3C(c4ccc(C(F)(F)F)cc4)C4(c5cccnc5)CC3(C4)[C@H]2c2ccccc2)cc1 (some centres not stated)
COC(=O)[C@@H]1C[C@@H]2CC[C@@H](O)C[C@@H]2N1Cc1ccc(C)s1
COC(=O)N1[C@H](C)C=C[C@]1(Cc1ccccc1)C(=O)NCc1ccc(N(C)C)cc1
FC(F)(F)c1ccc(CN2C[C@@H]3C(c4ccccc4)C4(c5ccccc5)CC3(C4)[C@H]2c2ccccc2)cc1 (some centres not stated)
CCC1=C2CC[C@H]3C(=O)N(CC)C(=O)[C@H]3[C@H]2[C@@]2(C)C(=NCC(=O)OC)OC(=O)N2C1=O

Activity change, positive = activation, inactive:
CO[C@@H]1/C=C\CC(=O)N[C@@H](C)C(=O)OC[C@H](NS(=O)(=O)c2ccc(C)cc2)[C@H](C)/C=C\CC(=O)OC[C@H]1C -37.9% [at 11.4 µM]
CO/N=C1/c2cc(OC)ccc2O[C@@H](c2cccc(OC)c2)[C@H]1O -52.8% [at 11.4 µM]
O=C1CCCC=C1[C@@H](O)COCc1ccccc1 -31.3% [at 11.4 µM]
O=C1[C@H]2[C@H]3[C@H](O)[C@H](O)C/C(=N/OC[C@@H](O)COCc4ccco4)[C@H]3CC[C@@H]2C(=O)N1C1CCCCC1 -43.8% [at 11.4 µM]
CO[C@@H]1COC(=O)CC=C[C@@H](C)[C@@H]2C=C[C@H](O)[C@@H](COC(=O)C/C=C\[C@H]1C)O2 -43.1% [at 11.4 µM]
CO[C@H]1COC(=O)C/C=C\[C@@H](C)[C@H](OC)COC(=O)CCC[C@@H]1C -58.3% [at 11.4 µM]
CO[C@@H]1COC(=O)[C@H](COCc2ccccc2)NC(=O)C/C=C\[C@@H](C)[C@H](OC)COC(=O)[C@@H](C)NC(=O)C/C=C\[C@H]1C -36.6% [at 11.4 µM]
CO[C@@H]1/C=C\CC(=O)N[C@@H](C)C(=O)OC[C@@H](OC)[C@H](C)/C=C\CC(=O)OC[C@H]1C -36.7% [at 11.4 µM]
COc1ccc(COC(=O)N/N=C2/C[C@@H](O)[C@@H](O)[C@@H]3[C@H]4C(=O)N(c5ccc(F)cc5F)C(=O)[C@@H]4CC[C@H]23)cc1 -51.6% [at 11.4 µM]
COc1ccc(COC(=O)N/N=C2/C[C@@H](O)[C@@H](O)[C@@H]3[C@H]4C(=O)N(c5ccc(F)cc5F)C(=O)[C@@H]4CC[C@@H]23)cc1 -42.8% [at 11.4 µM]
CO[C@H]1COC(=O)C/C=C\[C@@H](C)COC(=O)[C@@H](CCSC)NC(=O)C/C=C\[C@@H]1C -36.9% [at 11.4 µM] and -35.4% [at 11.4 µM]
CC(=O)OC[C@@H]1O[C@H](CCO/N=C(\C)CCN2CCc3nc(-c4ccccc4)c(-c4ccccc4)cc3C2)C=C[C@@H]1OC(C)=O -47.2% [at 11.4 µM]
O=C1[C@H]2[C@H]3[C@H](O)[C@H](O)C/C(=N/OC[C@@H](O)COCc4ccco4)[C@H]3CC[C@@H]2C(=O)N1c1cccc(Oc2ccccc2)c1 -40.2% [at 11.4 µM]
COC(=O)[C@@H]1CC[C@H](C)[C@@H](c2ccc(C)cc2)N1C(=O)c1ccc(/C=N\O[C@@H](C)CN2CCCCc3nc(C)c(C)cc32)cc1 -36.1% [at 11.4 µM]
